# Results published in PubChem BioAssay (NCATS).
# Results filed as inconclusive are left out. Unmarked numbers belong to inactive results. Active and inactive are the calls of the source. The call rests on the fitted dose curve; in most records, active means well fitted inhibition curve with a large enough effect; inconclusive means small, poorly fitted or top-dose-only effect; inactive means flat fitted curve, though single readings scatter.
# Test system: astro (control astrocytes)
# Assay: Drug repurposing screens with cells derived from glioblastoma tumor samples (AID 1345199); further: nearly all actives have a fitted effect of over 40% in size
# Conditions: viability, ATP luminescence, 48 h; series mostly up to 45.9 µM; activity, negative = cell killing: at the top concentration
# Procedure: CD133+ cells were isolated from GBM patient biopsies and cultured as neurospheres. Neurospheres from four patients were used to screen the NCATS pharmaceutical collection (NPC) library of approved drugs and bioactive compounds. […] The neurospheres were incubated with drugs for 48 hours in 1536-well format, then assayed with an ATP content cell viability assay. […] These hits were cherry picked to confirm activity in the four original GBM lines screened plus three other slower growing GMB lines (unable to yield enough cells for a full primary screen). Variable activities of the confirmed primary hits in the different GBM patient lines were observed. The patient line 206 responded to the greatest number of compounds and line 923 responded to the least amount of active compounds.
# On the % scale 0 is the no-effect control and ±100 the full control effect; potency means the concentration at half of the fitted maximal effect.
SMILES,"activity, negative = cell killing",Potency
CC(C)Oc1cccc(NC(=O)c2ccccc2C(F)(F)F)c1,-27% [at 91.6 µM],–
CCOP(=O)(NC(C)C)Oc1ccc(SC)c(C)c1 (stereo not given),-15.4% [at 91.6 µM],–
COC(C)(C)CCCC(C)C/C=C/C(C)=C/C(=O)OC(C)C (stereo not given),-20.6%,–
CC[N+]1(CCOC(=O)C(O)(c2ccccc2)c2ccccc2)CCCCC1,-7.72%,–
CN(C)[C@@H]1C(=O)C(C(N)=O)=C(O)[C@@]2(O)C(=O)C3=C(O)c4c(O)cccc4[C@@](C)(O)[C@H]3[C@H](O)[C@@H]12,–,inactive
C[C@]12N[C@H](Cc3ccccc31)c1ccccc12,–,inactive
CCCCc1ccc(C(=O)O)nc1,-9.23%,–
C[N+](C)(C)CC(=O)O,-2.74%,–
Nc1ccc(Sc2ccc(N)cc2)cc1,-24.2% [at 91.6 µM],–
C[C@@H]1[C@H](O)[C@@H](C)C=CC=CCCC=CC=CC=CC=C[C@H](O[C@H]2O[C@@H](C)[C@H](O)[C@@H](N)[C@@H]2O)CC2O[C@](O)(C[C@@H](O)[C@H](O)CC[C@@H](O)C[C@@H](O)C[C@@H](O)CC(=O)O[C@H]1C)C[C@H](O)[C@H]2C(=O)O,-5.26%,–
CO/C=C(/C(=O)OC)c1ccccc1Oc1cc(Oc2ccccc2C#N)ncn1,–,14.1 µM (active)
C[C@]12CCC(=O)C(O)=C1CC[C@@H]1[C@H]3CCC(=O)[C@@]3(C)CC[C@@H]12,-13.6%,–
c1cc2ccc3cccc4ccc(c1)c2c34,-22.3% [at 91.6 µM],–
CC(Cc1ccc(O)cc1)NCC(O)c1cc(O)cc(O)c1 (stereo not given),-19.4%,–
CCOCCOC(C)=O,-7.79% [at 91.6 µM],–
CC(O)CN1CCN(CC(=O)[O-])CCN(CC(=O)[O-])CCN(CC(=O)[O-])CC1.[Gd+3] (stereo not given),–,inactive
O=[N+]([O-])c1c2ccccc2cc2ccccc12,-23.8% [at 91.6 µM],–
O=C(Nc1ccccc1-c1ccc(Cl)cc1)c1cccnc1Cl,-20.8% [at 91.6 µM],–
CCCN(CCC)c1c([N+](=O)[O-])cc(S(N)(=O)=O)cc1[N+](=O)[O-],–,31.6 µM (active)
CCCN1CCC[C@H](c2cccc(O)c2)C1,-13.8%,–

SMILES,"activity, negative = cell killing",Potency
COC(=O)c1cncn1C(C)c1ccccc1 (stereo not given),-10.6%,–
O=C(O)c1cc(Oc2ccc(C(F)(F)F)cc2Cl)ccc1[N+](=O)[O-],-6.39%,–
O=S(=O)(O)C(F)(F)C(F)(F)C(F)(F)C(F)(F)F,-19.7% [at 91.6 µM],–
c1ccc(C2(c3ccccc3)CC2C2=NCCN2)cc1 (stereo not given),-19.3%,–
CC(C)NC(C)Cc1ccc(I)cc1 (stereo not given),-14.6%,–
Nc1ccc(Cl)cc1,-8.37% [at 91.6 µM],–
CN[C@@H](C)[C@H](O)c1ccccc1,-20.2%,–
NC1=NC(=O)N2CC12 (stereo not given),3.39%,–
O=C(O)COc1nc(Cl)c(Cl)cc1Cl,5.98% [at 91.6 µM],–
CC(C)(C)C(O)C(Oc1ccc(Cl)cc1)n1cncn1 (stereo not given),-15.1% [at 91.6 µM],–
CCCCC(CC)COC(=O)c1ccccc1C(=O)OCC(CC)CCCC (stereo not given),-12.1% [at 91.6 µM],–
CCCCCCCCCCCCCCCC[N+](C)(C)C,–,11.2 µM (active)
CCCCOC(=O)c1ccccc1C(=O)OCc1ccccc1,-15.3% [at 91.6 µM],–
ClC1=C(Cl)[C@]2(Cl)[C@@H]3[C@@H]4C[C@@H]([C@H]5O[C@@H]45)[C@@H]3[C@@]1(Cl)C2(Cl)Cl,-10.2% [at 91.6 µM],–
CCO/N=C(\CC)C1=C(O)CC(c2c(C)cc(C)cc2C)CC1=O (stereo not given),-22.7% [at 91.6 µM],–
Nc1ccc([N+](=O)[O-])cc1,-17.1% [at 91.6 µM],–
C=CC(=O)NCNC(=O)C=C,-13.5% [at 91.6 µM],–
CS(=O)(=O)c1ccc(C(=O)C2C(=O)CCCC2=O)c([N+](=O)[O-])c1,-15.6% [at 91.6 µM],–
CC(=O)[O][Hg][c]1ccccc1,–,1.26 µM (active)
O=[N+]([O-])c1ccc([As](=O)(O)O)cc1,-3.35%,–
